Screening results deposited in PubChem by National Center for Advancing Translational Sciences (NCATS).
MCF10A rereplic – DNA re-replication induction in MCF 10a cells | MCF 10A DNA re-replication, Hoechst nuclear intensity, 48 h | Potency, µM (titrated, usually from 46.1 µM), inactives show at the top dose activity, positive = re-replication, actives largely listed as activators | actives 2.9% (n = 350,000) | AID 624296; also: potency is read from the fitted curve at half-maximal effect; % of control where 0% means no effect; nearly all actives have a fitted effect of over 50% in size
SW480 rerep – DNA re-replication induction in SW480 cells; SW480 DNA re-replication, Hoechst DNA content imaging, 48 h; Potency, µM (top dose mostly 46.1 µM), without a hit: at the top dose re-replication activation, usual class: activators; actives 1.8% (n = 340,000); also: potency is read from the fitted curve at half-maximal effect; % of control where 0% means no effect; nearly all actives have a fitted effect of over 55% in size
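Hoechst fluorescence of nuclei (405 nm excitation, 500-530 nm emission) measured by plate-scanning imager after 48 hr compound exposure at 37 C; re-replication scored as increased number of nuclei with elevated intensity.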
RORg inh – ROR gamma (mouse) transcription inhibition; Drosophila S2 Gal4-RORgamma UAS-luciferase reporter, 20 h; actives 5.4% (n = 310,000); Potency, µM (titrated, usually from 53.6 µM), without a hit: at the highest dose activity change, negative = inhibition, actives largely listed as inhibitors; P51450; AID 2551; also: potency is read from the fitted curve at half-maximal effect; % is scaled to controls: 0 for no effect and ±100 for the full control effect; nearly all actives have a fitted effect of over 60% in size
Target sequence (P51450 whole entry, looked up, the tested form may be a part): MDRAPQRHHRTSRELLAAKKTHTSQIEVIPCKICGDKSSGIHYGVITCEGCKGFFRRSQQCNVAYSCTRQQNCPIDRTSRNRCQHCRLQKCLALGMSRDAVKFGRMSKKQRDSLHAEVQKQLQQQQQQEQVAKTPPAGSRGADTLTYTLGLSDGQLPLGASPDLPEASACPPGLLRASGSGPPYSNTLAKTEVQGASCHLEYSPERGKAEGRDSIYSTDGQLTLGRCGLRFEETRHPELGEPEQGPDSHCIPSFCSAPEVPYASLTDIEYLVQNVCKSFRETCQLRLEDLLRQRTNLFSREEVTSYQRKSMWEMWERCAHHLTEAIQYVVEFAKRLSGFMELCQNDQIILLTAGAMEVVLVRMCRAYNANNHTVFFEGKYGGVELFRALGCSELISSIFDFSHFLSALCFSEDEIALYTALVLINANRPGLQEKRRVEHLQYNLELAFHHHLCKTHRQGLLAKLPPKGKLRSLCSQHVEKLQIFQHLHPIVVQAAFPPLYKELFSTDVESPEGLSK
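Stable Schneider cell line, Gal4 DNA-binding domain fused to ROR gamma, UAS-luciferase. Cmpd 1 hr RT → CuSO4 700 uM final → 20 hr RT → luciferase reagent 10 min → luminescence.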
IL-1B inflam inh – inhibitors of inflammasome signaling (IL-1 beta secretion) | THP-1 LPS/ATP IL-1B secretion, AlphaLISA, 16 h; stronger effect = lower value | activity change, % at 57.5 µM | actives 4.7% (n = 360,000); in the data active = activity change below about -50%; inconclusive = mostly about -30% to -49%; also: % is scaled to controls: 0 for no effect and ±100 for the full control effect
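THP-1 cells pretreated 1 hr with compounds (up to 57.5 uM final), then stimulated with LPS (250 ng/mL final) plus ATP (1.25 mM final); secreted IL-1B measured by AlphaLISA after 16 hr, decreased signal indicating inhibition.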
Gal4-VP16 FLuc – counter-screen for ROR gamma inhibitors: Gal4-VP16 reporter; AID 2546; actives 3.5% (n = 310,000); Drosophila S2 Gal4-VP16 UAS-luciferase, luminescence, 20 h; Potency, µM (highest dose often 53.6 µM), for the others: top-dose activity, negative = inhibition, most hits filed as inhibitors;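 also: Gal4-VP16 expression switched on by copper sulfate through the metallothionein promoter; potency is read from the fitted curve at half-maximal effect; % is scaled to controls: 0 for no effect and ±100 for the full control effect; nearly all actives have a fitted effect of over 50% in size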
* hit, by the source's call; ! = not active in a repeat; [ ] = another dose, or the depositor's remark. Only some compounds are listed: those with a hit (about 11% of all), similar ones and a draw of the others. Unless noted, calls follow the shape of the dose curve; as a rule, active = well fitted curve in the direction sought with a large enough effect; inconclusive = small, poorly fitted or top-dose-only effect, or another doubt; inactive = no such curve, though single readings can be large; an effect the other way counts as inactive or inconclusive.

What do the screens show for `CN(C(=O)c1cccc(NC(=O)Cc2cccc(NC(=O)C3CCN(C(=O)CCc4ccccc4)CC3)c2)c1)C1CC1`?
MCF10A rereplic: 9.8%; SW480 rerep: 0.9%; IL-1B inflam inh: -17.3

What do the screens show for `CCOC(=O)C1CCCN(C(c2ccccn2)c2c(C)[nH]c3ccccc23)C1` (stereo not given)?
MCF10A rereplic: 4.6%; SW480 rerep: 25.7%; RORg inh: 12.6µM*; IL-1B inflam inh: 0.0; Gal4-VP16 FLuc: -5.0%

Results for COC(=O)c1cccc(NC(=O)c2ccc3c(c2)C(=O)N(C(C)(C)C)C3=O)c1 ?
MCF10A rereplic: -2.1%; SW480 rerep: 10.2%; RORg inh: inconclusive; IL-1B inflam inh: -53.6*; Gal4-VP16 FLuc: 1.2%

Results for Cc1[nH]c2ccccc2c1C(c1ccccn1)N1CCCC1 (stereo not given) ?
MCF10A rereplic: 13.8%; SW480 rerep: -6.2%; RORg inh: -25.6%; IL-1B inflam inh: -24.6; Gal4-VP16 FLuc: -1.8%

How did Cc1ccc(Nc2nc(N)nc(CN3CCN(c4ccccc4F)CC3)n2)cc1 do in these assays?
MCF10A rereplic: inconclusive; SW480 rerep: inconclusive; RORg inh: 11.2µM*; IL-1B inflam inh: -13.4; Gal4-VP16 FLuc: -3.8%

Results for Fc1ccc(NC(=S)Nc2cccc3ccccc23)cc1F ?
MCF10A rereplic: -15.4%; SW480 rerep: -2.1%; RORg inh: 11.2µM*; IL-1B inflam inh: 1.8; Gal4-VP16 FLuc: inconclusive

What do the screens show for `COc1ccccc1N=C1SC(C(=O)Nc2cccc(Cl)c2Cl)C(N)=C1C(N)=O` (stereo not given)?
MCF10A rereplic: 11.6µM*; SW480 rerep: 23.1µM*; RORg inh: 16.2%; IL-1B inflam inh: -22.7; Gal4-VP16 FLuc: -0.4%

What do the screens show for `N=c1c(C(=O)NCc2ccco2)cc2c(=O)n3ccccc3nc2n1Cc1ccc(Cl)cc1`?
MCF10A rereplic: 2.31µM*; SW480 rerep: 9.2µM*; RORg inh: -1.0%; IL-1B inflam inh: -10.3; Gal4-VP16 FLuc: 9.0%

How did CCCCOc1ccc(CSCCNC(=S)Nc2ccccc2)cc1 do in these assays?
MCF10A rereplic: inconclusive; SW480 rerep: 4.1%; RORg inh: 4.47µM*; IL-1B inflam inh: -4.8; Gal4-VP16 FLuc: 4.47µM*

How did C=CCN1C(=O)c2ccc(C(=O)N3CCN(S(=O)(=O)c4cccc(F)c4)CC3)cc2C1=O do in these assays?
MCF10A rereplic: 2.5%; SW480 rerep: -3.0%; IL-1B inflam inh: -2.4

Results for CC1CCN(c2cc(N)c(Cl)cc2[N+](=O)[O-])CC1 ?
MCF10A rereplic: 9.6%; SW480 rerep: 9.5%; RORg inh: 32.9%; IL-1B inflam inh: -78.2*; Gal4-VP16 FLuc: 15.7%

How did CC(C)C[C@H](NC(=O)c1nc[nH]c1C(=O)NCc1ccccc1)C(=O)OCc1ccccc1 do in these assays?
MCF10A rereplic: inconclusive; SW480 rerep: 61.1%[9.22 µM]; RORg inh: 4.47µM*; IL-1B inflam inh: 60.4; Gal4-VP16 FLuc: 11.2µM*

How did N[C@H](C(=O)O)[C@H](OCc1ccccc1)C(=O)O do in these assays?
RORg inh: -6.8%; Gal4-VP16 FLuc: 2.5%

How did CC(=O)Nc1cccc(NC(=O)Nc2cccc3ccccc23)c1 do in these assays?
MCF10A rereplic: -0.3%; SW480 rerep: -4.9%; RORg inh: 0.2%; IL-1B inflam inh: -5.1; Gal4-VP16 FLuc: -3.2%

Results for CCOC(=O)c1cc2c(=O)n3ccccc3nc2n(Cc2ccc(Cl)cc2)c1=N ?
MCF10A rereplic: 1.64µM*; SW480 rerep: 2.06µM*; IL-1B inflam inh: -8.2

How did CN(C(=O)CSc1nncc2ccccc12)c1ccccc1 do in these assays?
MCF10A rereplic: 11.3%; SW480 rerep: -0.2%; IL-1B inflam inh: -86.6*

Results for C=CC[C@@H](CC(=O)N(CCO)Cc1ccccc1)C(=O)N[C@H](COC(=O)[C@@H](CC=C)CC(=O)OC(C)(C)C)Cc1c[nH]c2ccccc12 ?
MCF10A rereplic: 10.3µM*; SW480 rerep: 7.6%; IL-1B inflam inh: -55.7*

What do the screens show for `CN1OC[C@@H]2CN(Cc3ccccc3)[C@H](c3cccc(Oc4ccccc4)c3)C[C@@H]21`?
MCF10A rereplic: inconclusive; SW480 rerep: -72.2%; IL-1B inflam inh: -8.9

Results for Nc1c(NC=O)c(=O)n(Cc2ccccc2)c(=O)n1Cc1ccccc1 ?
MCF10A rereplic: -4.8%; SW480 rerep: -15.9%; IL-1B inflam inh: 2.8

How did COC(=O)c1c(C)oc2ccc(N(C(=O)c3ccncc3)S(=O)(=O)c3ccc(C)cc3)cc12 do in these assays?
MCF10A rereplic: inconclusive; SW480 rerep: 6.51µM*; RORg inh: -39.4%; IL-1B inflam inh: -6.7; Gal4-VP16 FLuc: 7.08µM*

What do the screens show for `COc1cc2c(cc1OC)/C(=C/C(C)=O)OC2`?
IL-1B inflam inh: 18.8

What do the screens show for `COc1ccc(/C(C)=N/NC(=O)CNC(=O)c2cccs2)cc1OC`?
MCF10A rereplic: -4.2%; SW480 rerep: -174.1%; RORg inh: 1.6%; IL-1B inflam inh: -5.3; Gal4-VP16 FLuc: -3.1%

How did CCC(c1nc2ccccc2[nH]1)N(C(=O)C1=NNC(=O)CC1)c1ccccc1 (stereo not given) do in these assays?
IL-1B inflam inh: 12.3

What do the screens show for `CC(C)OCCCNC(=S)Nc1ccc(S(N)(=O)=O)cc1`?
MCF10A rereplic: 0.0%; SW480 rerep: -0.4%; RORg inh: 8.0%; IL-1B inflam inh: 10.2; Gal4-VP16 FLuc: 35.5µM*

What do the screens show for `CCC1=C(CC2NCCc3ccccc32)CC2c3cc(OC)c(OC)cc3CCN2C1` (stereo not given)?
MCF10A rereplic: inconclusive; SW480 rerep: inconclusive; IL-1B inflam inh: -91.8*

How did CC[C@@]1(C(=O)OC)N[C@H](CN(C)C(=O)c2ccc(C)cc2)[C@@H]2C(=O)N(C)C(=O)[C@@H]21 do in these assays?
MCF10A rereplic: 3.5%; SW480 rerep: -1.6%; IL-1B inflam inh: 16.2

What do the screens show for `CCOC(=O)C1=C(C)NC(=S)NC1c1ccsc1` (stereo not given)?
MCF10A rereplic: 2.2%; SW480 rerep: -4.2%; RORg inh: 11.2µM*; IL-1B inflam inh: -8.3; Gal4-VP16 FLuc: inconclusive

What do the screens show for `Cc1ccc(C)c(NC(=S)Nc2ncccc2C)c1`?
MCF10A rereplic: -2.6%; SW480 rerep: 3.3%; RORg inh: 3.55µM*; IL-1B inflam inh: -19.1; Gal4-VP16 FLuc: inconclusive

How did CCOc1cccc(-c2c(C(=O)N/N=C/c3sccc3C)nnn2-c2nonc2N)c1 do in these assays?
MCF10A rereplic: inconclusive; SW480 rerep: 21.1%; RORg inh: 5.62µM*; IL-1B inflam inh: inconclusive; Gal4-VP16 FLuc: 4.47µM*

How did CC(=O)N1CCCc2cc(S(=O)(=O)N3CCCC(C(=O)N4CCN(c5cc(C)ccc5C)CC4)C3)ccc21 (stereo not given) do in these assays?
MCF10A rereplic: 14.5%; SW480 rerep: inconclusive; RORg inh: 8.0%; IL-1B inflam inh: -77.8*; Gal4-VP16 FLuc: inconclusive
